IDE cell activ – human IDE activators in live cells, primary screen, fluorescence polarization, HEK cells, FAbeta-B substrate | Insulin-degrading enzyme (Homo sapiens), P14735 | FAbeta-B cleavage; 0% vehicle, 100% cell-free pure enzyme wells | activation, % at 5.96 µM | hit rate 0.073% among 340,000;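 active means activation above the mean of all tested compounds plus 3 SD, set per screening campaign, cut at about 17% in these data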
TPT1 inhibitor – Candida albicans TPT1 enzyme inhibitors, primary screen, biochemical, fluorescence polarization; tRNA 2'-phosphotransferase TPT1 (Candida albicans SC5314); recombinant caTPT1, FP RNA substrate dephosphorylation; inhibition, % at 5 µM; hit rate 0.81% among 300,000; AID 1962, 2009;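 active means inhibition above the mean of all tested compounds plus 3 SD, set per screening campaign, cut at about 24% in these data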
HNF4A DNA FP – change in binding of human HNF4A to DNA, primary screen, biochemical, fluorescence polarization, FITC-DNA; activity change, % at 10 µM; hit rate 0.3% among 360,000; 1 h; Hepatocyte nuclear factor 4-alpha (Homo sapiens), P41235; AID 1224865, 2016; in the data active means activity change above about 30%, passing the limit was not always enough
Target sequence (P41235 whole entry, looked up): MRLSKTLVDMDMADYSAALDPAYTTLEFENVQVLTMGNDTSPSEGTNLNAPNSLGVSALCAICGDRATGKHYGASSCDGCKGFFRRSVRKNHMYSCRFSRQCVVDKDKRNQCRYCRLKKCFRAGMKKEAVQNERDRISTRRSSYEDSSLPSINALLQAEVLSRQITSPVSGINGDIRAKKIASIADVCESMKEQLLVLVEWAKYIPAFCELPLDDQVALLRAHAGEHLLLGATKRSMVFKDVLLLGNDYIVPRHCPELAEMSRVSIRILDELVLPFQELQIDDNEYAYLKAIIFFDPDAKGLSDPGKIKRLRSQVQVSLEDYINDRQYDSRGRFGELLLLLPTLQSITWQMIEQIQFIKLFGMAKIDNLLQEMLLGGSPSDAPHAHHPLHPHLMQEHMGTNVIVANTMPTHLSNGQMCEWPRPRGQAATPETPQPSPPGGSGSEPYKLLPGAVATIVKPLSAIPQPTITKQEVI
CRFR2-BP ag – agonists of CRF-BP/CRF-R2 complex, primary screen, cell-based, HEK293, calcium dye fluorescence, uHTS; calcium dye fluorescence (FLIPR); percent of saturating CRF peptide response; activation, % at 13.2 µM; hit rate 0.46% among 350,000;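 active means activation of at least 50%, plus an integration ratio under a set limit after plate pattern correction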
IDE inh – human IDE inhibitors in live cells, primary screen, fluorescence polarization, HEK cells, FAbetaB substrate; AID 434962, 2010; hit rate 0.41% among 320,000; FAbetaB cleavage; inhibition, % at 5.59 µM;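 active means percent inhibition above the average of all tested compounds plus 3 SD, set per screening campaign, cut at about 16% in these data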;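 further: IDE supplied by intact live HEK cells; FP after avidin binding of uncleaved biotin substrate so inhibition keeps polarization high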
Large screens that a line does not name were inactive; ! = repeats disagree. A selection: hits, their analogues and other compounds. The true share with any hit is near 1.4%.

COc1ccccc1C(C#N)c1cccc(Cl)n1 (configuration not stated)	none
CN(C)c1ncnc2c1ncn2[C@H]1CN(Cc2ccc(Cl)cc2)C[C@@H](CO)O1	none (no result: IDE cell activ, TPT1 inhibitor, CRFR2-BP ag, IDE inh)
COc1ccc(-n2sc3ccccc3c2=O)cc1	none (no result: IDE cell activ, TPT1 inhibitor, IDE inh)
CC(C)CN1CCC(=O)N([C@H](CO)c2ccccc2)CC1	IDE cell activ 37 (no result: HNF4A DNA FP)
COc1ccc(N=Nc2nc3ccc(Br)cc3n2C)cc1	IDE cell activ 28
CCOc1cc(C)c(C(C)C)cc1S(=O)(=O)n1cnc(C)c1	CRFR2-BP ag 104 (no result: IDE cell activ)
O=C(C1CCCN(S(=O)(=O)c2ccccc2[N+](=O)[O-])C1)N1CCN(c2ccccc2)CC1 (configuration not stated)	IDE inh 18
O=S(=O)(O)c1cccc2c(N=Nc3ccc(O)c4ncccc34)cccc12	IDE cell activ 36
CCOc1ccc2[nH]c3c(NCCO)ncnc3c2c1	none (no result: TPT1 inhibitor, IDE inh)
CCN1CCN(C(=O)c2cc(S(=O)(=O)N3CCCCC3)ccc2Cl)CC1	none
OC(CNCC1CCCO1)COc1ccc(OCC(O)CNCC2CCCO2)cc1 (configuration not stated)	none
COc1cc(/C=N/Nc2ccc(C(=O)O)cc2)ccc1O	none
COc1ccc2c(c1)CCC1C2=NN(/C(C)=C\C(C)=O)C1c1ccc(F)cc1 (configuration not stated)	HNF4A DNA FP 53
O=C(NCc1nc2ncc(Br)cc2[nH]1)c1ccccc1	none
CC(=O)OC1C(=O)N(Cc2ccccc2)C1c1ccc(C)cc1 (configuration not stated)	none (no result: TPT1 inhibitor, IDE inh)
CCN(CC)c1ccc2cc(-c3nnc(-c4ccncc4)o3)c(=O)oc2c1	CRFR2-BP ag 337 (no result: TPT1 inhibitor, IDE inh)
COC(=O)C1=NN(C(=O)c2cccc(Cl)c2)C(O)(C(C)(C)C)C1 (configuration not stated)	CRFR2-BP ag 89
FC(F)(F)c1cnc(NNC(=S)Nc2ccccc2Cl)c(Cl)c1	CRFR2-BP ag 89
CC1CC1c1ccc(/C=C(\C#N)C(=O)Nc2ccc(Cl)cc2)o1 (configuration not stated)	none
CCNC(=O)C1CCCN(Cc2cc(C(F)(F)F)ccc2Cl)CC1 (configuration not stated)	none (no result: IDE cell activ, TPT1 inhibitor, CRFR2-BP ag, IDE inh)
COc1cccc(OC)c1C(=O)N1CCOCC1	HNF4A DNA FP 34
Cc1nc(Cc2nnc(SC(C)C(=O)N3c4ccccc4NC(=O)C3(C)C)o2)cs1 (configuration not stated)	IDE cell activ 20 (no result: TPT1 inhibitor)
CCC1CCCCN1CC(=O)c1c(C)[nH]c2ccccc12 (configuration not stated)	CRFR2-BP ag 107
O=C(COc1cccc2cccnc12)Nc1cccc(S(=O)(=O)N2CCCC2)c1	IDE cell activ 30 (no result: TPT1 inhibitor)
CC(=O)Oc1ccc2c(c1)O/C(=C\c1ccncc1)C2=O	CRFR2-BP ag 127
CCCc1cc(=O)[nH]c(-n2[nH]c3c(c2=O)CCCC3)n1	IDE inh 19
CCn1cc(C(=O)NCCCN(CC(C)C)CC(C)C)c(=O)c2cc(S(=O)(=O)N(C)C3CCCCC3)ccc21	CRFR2-BP ag 76
O=C(Oc1ccc2c(c1)O/C(=C\c1ccncc1)C2=O)c1cccs1	none (no result: IDE cell activ)
CCOc1cccc(C2C(C(=O)c3ccc(C)o3)=C(O)C(=O)N2c2nccs2)c1 (configuration not stated)	CRFR2-BP ag 159
c1coc(CNc2ncnc3nc[nH]c23)c1	none

High-throughput results as filed in PubChem.
